An excerpt weighted towards active compounds, which were near 1.2% of everything screened.
PLC-beta3 inh = inhibitors of human phospholipase C beta3. Q01970. Purified PLC-beta3, fluorogenic substrate, fluorescence. inhibition, % at 12.2 µM. actives 0.18% (n = 370,000); in the data active = inhibition above about 11%
Target sequence (Q01970 whole entry, looked up): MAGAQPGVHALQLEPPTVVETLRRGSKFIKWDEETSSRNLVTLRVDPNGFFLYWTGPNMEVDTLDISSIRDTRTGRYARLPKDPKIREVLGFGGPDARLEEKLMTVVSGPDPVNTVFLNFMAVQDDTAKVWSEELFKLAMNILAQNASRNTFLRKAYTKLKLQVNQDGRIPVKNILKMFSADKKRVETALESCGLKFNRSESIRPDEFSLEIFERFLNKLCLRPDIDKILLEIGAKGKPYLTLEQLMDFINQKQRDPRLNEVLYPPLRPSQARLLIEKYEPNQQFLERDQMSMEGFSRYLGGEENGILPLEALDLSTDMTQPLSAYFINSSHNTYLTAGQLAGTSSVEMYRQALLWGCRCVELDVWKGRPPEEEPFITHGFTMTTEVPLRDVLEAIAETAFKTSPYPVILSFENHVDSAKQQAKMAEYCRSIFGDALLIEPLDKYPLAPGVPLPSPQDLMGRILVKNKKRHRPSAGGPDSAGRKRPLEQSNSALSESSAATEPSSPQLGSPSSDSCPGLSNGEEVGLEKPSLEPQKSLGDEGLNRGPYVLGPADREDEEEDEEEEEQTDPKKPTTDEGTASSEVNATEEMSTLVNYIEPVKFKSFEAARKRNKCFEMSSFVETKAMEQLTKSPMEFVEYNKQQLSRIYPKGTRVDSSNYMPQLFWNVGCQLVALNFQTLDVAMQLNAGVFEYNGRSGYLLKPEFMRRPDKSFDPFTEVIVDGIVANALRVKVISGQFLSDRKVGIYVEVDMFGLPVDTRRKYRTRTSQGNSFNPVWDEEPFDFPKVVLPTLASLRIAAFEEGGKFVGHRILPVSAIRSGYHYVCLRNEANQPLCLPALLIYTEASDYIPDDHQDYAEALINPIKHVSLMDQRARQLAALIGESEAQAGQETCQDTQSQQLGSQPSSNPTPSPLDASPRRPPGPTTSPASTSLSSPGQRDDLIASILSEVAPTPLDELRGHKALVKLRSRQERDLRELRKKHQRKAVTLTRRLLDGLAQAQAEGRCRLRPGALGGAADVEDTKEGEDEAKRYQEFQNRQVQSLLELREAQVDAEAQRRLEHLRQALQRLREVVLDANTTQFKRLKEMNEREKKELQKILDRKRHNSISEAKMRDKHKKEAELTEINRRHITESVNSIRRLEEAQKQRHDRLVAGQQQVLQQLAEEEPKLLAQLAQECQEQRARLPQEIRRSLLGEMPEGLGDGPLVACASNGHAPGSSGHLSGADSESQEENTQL
NPR1 activator = GC-A (human) enzyme activation; AID 1671463; P16066; activation, % at 10 µM; HEK293 GC-A cells, cGMP TR-FRET, EC30 ANP; 0% at EC30 ANP, 100% saturating ANP; actives 0.14% (n = 370,000); in the data active = activation above about 40%
PLC-gamma1 inh = PLC-gamma1 (human) inhibition, primary screen; P19174; purified PLC-gamma1, fluorogenic substrate, fluorescence; inhibition, % at 12.2 µM; actives 0.84% (n = 370,000); AID 720700
NPR2 activator = GC-B (human) receptor activation; P20594; HEK293-GC-B cells, CNP EC30, cGMP TR-FRET; 0% at EC30 CNP, 100% saturating CNP; activation, % at 10 µM; actives 0.11% (n = 370,000); AID 1920062;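 active = activation at 10 µM reaching about 35% in either raw or pattern-adjusted values, limit read from the data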
PLCgamma1 ctr = PLC-gamma1 inhibition, counter-screen for PLC-beta3 hits; shares compounds with PLC-gamma1 inh; purified PLC-gamma1, fluorogenic substrate, fluorescence; inhibition, % at 12.3 µM; actives 3.1% (n = 3,300); AID 743258
PLCbeta3 conf = confirmation of human PLC-beta3 inhibitors | shares compounds with PLC-gamma1 inh | purified PLC-beta3, fluorogenic substrate fluorescence | inhibition, % at 12.3 µM | actives 1% (n = 3,300) | AID 743261; in the data active = inhibition above about 11%
A number is an active result; 0 = inactive; - = no result shown. Cut-off read from the data, not from the text of the source, unless noted: active = inhibition above about 9.5%; inactive = the rest.

SMILES	PLC-beta3 inh	NPR1 activator	PLC-gamma1 inh	NPR2 activator	PLCgamma1 ctr	PLCbeta3 conf
O=C(CN1CCOCC1)NCCc1ccccc1	0	0	0	0	-	-
Cc1cc(C(=O)N/N=C/C=C/c2cccc([N+](=O)[O-])c2)n[nH]1	0	0	10.9	0	0	0
CCCc1nnc(NC(=O)CCC(=O)N2CCN(Cc3ccc(C)cc3C)CC2)s1	0	0	0	0	-	-
Cc1ccc(OC(=O)C2CCN(C(=O)c3ccccc3C)CC2)c(Br)c1	0	0	11	0	0	0
O=[N+]([O-])c1ccc(NCCCN2CCC(C(O)(c3ccccc3)c3ccccc3)CC2)cc1	0	0	13	0	0	0
O=C(O)c1ccc(S(=O)(=O)N2CCCc3ccccc32)cc1	0	0	9.9	0	0	0
O=C(Nc1nc2c(Br)cc(Br)cc2c(=O)s1)c1ccco1	0	78	0	35	-	-
NC(N)=NS(=O)(=O)c1ccc(NC(=S)NC(=O)/C=C/c2cccs2)cc1	0	0	13	0	0	0
CCOCCCNC(=O)/C(C#N)=C/c1ccc(Cl)c([N+](=O)[O-])c1	0	54.7	0	0	-	-
CC(C)N1C(=O)C2ON(c3ccccc3)C(c3cccs3)C2C1=O (stereo not drawn)	0	0	0	0	-	-
Cc1ccc2cc(CCNC(=O)c3cccc([N+](=O)[O-])c3)c(=O)[nH]c2c1C	0	0	10	0	0	0
Nc1nc(Cl)nc2c1ncn2C1OCC(O)C(O)C1O (stereo not drawn)	0	0	0	0	-	-
C#CCOc1ccc(Br)cc1C(c1c(C)[nH][nH]c1=O)c1c(C)[nH][nH]c1=O	0	0	61.6	0	0	0
C=CC[C@@H](Cc1ccc(F)cc1)C(=O)OC[C@@H]1CCCN1C(=O)[C@H](CC=C)CC(=O)N(CCO)Cc1ccccc1	0	0	10	0	0	0
Cn1ncc2nc[nH]c(=O)c21	0	0	10	0	0	0
CCOC(=O)c1cnn(-c2ccccc2)c1N	0	0	0	0	-	-
O=C1C(NS(=O)(=O)c2cccs2)=C(N2CCOCC2)C(=O)c2ccccc21	0	0	9.8	0	0	0
O=C(CCC(=O)N1CCCc2ccccc21)N1CCN(S(=O)(=O)c2ccccc2)CC1	0	0	11	0	0	0
COC(=O)[C@@H](NC(=O)Nc1ccc2c(c1)OCCO2)C(C)C	0	0	10	0	0	0
Cc1ccc(-c2nc(N)n(C(=O)c3cccnc3)n2)cc1	0	0	12	0	0	0
CCCCC(=O)Nc1ccc(N2CCCC2)cc1	0	0	0	0	-	-
CC(=O)ON1C(C)(C)CC(OC(=O)c2ccccc2)CC1(C)C	0	0	0	0	-	-
CS(=O)(=O)N1CCN(c2ccc([N+](=O)[O-])c(N3CCOCC3)c2)CC1	0	0	0	0	-	-
CCOC(=O)C1=C(N)Oc2cc(O)ccc2C1c1cccc(Cl)c1 (stereo not drawn)	0	0	0	0	-	-
CC(C)[C@H](NC(=O)c1ccccc1)C(=O)OCc1nnc(-c2ccccc2)o1	0	0	12	0	0	0
SMILES	PLC-beta3 inh	NPR1 activator	PLC-gamma1 inh	NPR2 activator	PLCgamma1 ctr	PLCbeta3 conf
COc1ccc(-c2csc(=NCCO)n2-c2ccccc2)cc1	0	0	10.0	0	0	0
COc1cc(CNC(=O)Nc2nc(C(N)CCc3ccccc3)cs2)cc(OC)c1OC (stereo not drawn)	0	0	0	0	-	-
CCNC(=S)N/N=C/c1cn(Cc2ccc(F)cc2)c2ccccc12	0	0	0	41.8	-	-
CN(C(=O)CSc1nnnn1C)C1(C#N)CCCCC1	0	0	0	0	-	-
CC1(C)CC2(CCCN(C(=S)Nc3ccccc3)C2)CCO1 (stereo not drawn)	0	0	0	0	-	-
CCNC(=O)C/C(C)=N/NC(=O)C1CCCCC1	0	0	11	0	0	0
Cc1ccc(NC(=O)CSc2nnc3ccc(-c4cccnc4)nn23)cc1	0	0	0	0	-	-
O=C(COC(=O)CCc1nc2ccccc2s1)Nc1cccc(S(=O)(=O)N2CCOCC2)c1	0	0	11	0	0	0
c1cc2c(cc1Cn1cnnn1)OCO2	0	0	0	0	-	-
COc1ccc2cc(-c3[nH]ncc3CN3CCCCO3)ccc2c1	0	0	0	0	-	-
CCC(C)(O)C(=O)N[C@H]1CCCN1C(=O)/C=C/c1ccccc1 (stereo partly drawn)	0	0	11	0	0	0
COc1ccc(-c2csc(N(CC3CCCO3)C(=O)c3ccccc3)n2)cc1 (stereo not drawn)	0	0	0	0	-	-
O=C(CN1C(=O)CCC1=O)Nc1nc2c(F)cc(F)cc2s1	0	0	0	0	-	-
COC(=O)c1cc(CN2CCN(c3ccccc3C)CC2)ccc1O	0	0	0	0	-	-
CCOC(=O)c1cnn(-c2nc(C)cc(C)n2)c1N	0	0	10	0	0	0
N#Cc1ccsc1NC(=O)CCS(=O)(=O)c1ccccc1	0	0	0	0	-	-
Cc1cc(C)nc(Nc2nc3ccccc3[nH]2)n1	0	0	13.5	0	0	0
CCCn1c(SCC(=O)Nc2nc3c(s2)CCCC3)nc2c1c(=O)n(C)c(=O)n2C	0	0	10.4	0	0	0
CCOC(=O)Cn1ccc(NC(=O)c2ccc(F)cc2)n1	0	49.6	0	0	-	-
CN(C)S(=O)(=O)NC(c1ccccc1)c1ccccc1	0	0	12	0	0	0
CC1(C)CC(=O)C(C(c2ccc3c(c2)OCO3)C2C(=O)CC(C)(C)CC2=O)C(=O)C1	0	0	0	0	-	-
COc1ccc(-c2cc(NC=O)c3ncc(-c4ccc(C(C)=O)cc4)n3c2)cc1OC	0	0	0	0	-	-
O=C(O)CCN(Cc1ccccc1)S(=O)(=O)c1ccccc1Cl	0	0	0	0	-	-
COc1ccccc1NC(=O)CCNS(=O)(=O)c1ccc2c(c1)CC(C)N2C(=O)C1CC1 (stereo not drawn)	0	0	0	0	-	-
CCOC(=O)C1C(C(=O)OCC)C(C)(C)C1N(C)C (stereo not drawn)	0	0	0	0	-	-
O=C(O)CCCNS(=O)(=O)c1ccc(F)cc1	0	0	9.7	0	0	0
O=C1NC(c2ccc(-c3ccccc3[N+](=O)[O-])o2)C(C(=O)c2ccccc2)C(O)(C(F)(F)F)N1 (stereo not drawn)	11.4	0	0	0	0	0
CC1(C)CC2(OC2c2ccccc2)C(=O)c2ccccc21 (stereo not drawn)	0	0	0	0	-	-
COc1ccc2cc(CCNC(=O)c3cccc([N+](=O)[O-])c3)c(=O)[nH]c2c1	0	0	0	0	-	-
CN1CCN(c2nc3c(c(=O)n(C)c(=O)n3C)n2Cc2ccccc2)CC1	0	0	0	0	-	-
